As usually defined, the AC50 is the concentration giving half of the maximal activity seen.

In PubChem BioAssay (EPA / NIEHS) one finds outcome and AC50 data, which are given here for 40 compounds.

The source made the active and inactive calls. How the source made its calls: active means hit-call score of the fitted dose curve at least 0.9, where 1 is the maximum; inactive means score below 0.9.

Read-out in this assay: MYC, MYC (gene 4609)
As to the kind of experiment: LTEA_HepaRG_MYC: Life Technologies and Expression Analysis (LTEA) Assay for MYC using HepaRG (AID 2283518). The conditions noted are these: mRNA level, 48 h; actives raise or lower the signal. As to the method: LTEA_HepaRG is a cell based, multiplexed-readout assay that uses HepaRG, a human liver cell line, with measurements taken at 48 hours after chemical dosing on a 96-well plate.LTEA_HepaRG_MYC is one of 102 assay component(s) measured in the LTEA HepaRG cell culture assay. It is a marker of Cell proliferation, survival, death.Data from the assay component LTEA_HepaRG_MYC was analyzed into 1 endpoint. This assay endpoint, LTEA_HepaRG_MYC, was analyzed with bidirectional fitting relative to DMSO as the negative control and baseline of activity. Using a type of inducible reporter, measures of mRNA induction for gain or loss-of-signal activity can be used to understand regulation of transcription factor activity. To generalize the intended target to other relatable targets, this assay endpoint is annotated to the dna binding intended target family, where the subfamily is basic helix-loop-helix leucine zipper.
A total of 1060 chemcials from the ToxCast library were tested in eight-point concentration-response experiments. Cell culture and cytotoxicity assays were conducted at Thermo Fisher Scientific's Custom Services facility (Madison, WI). A single lot of human HepaRG cells (Thermo Fisher Scientific, Frederick, MD) was used for the cell culture experiments. 96-well format collagen type I coated plates of human HepaRG cells were prepared using established methods. Briefly, cryopreserved HepaRG cells were thawed, plated at a density of approximately 100,000 cells/well in HepaRG Thaw, Plate, and General Purpose media (HPRG770, Thermo Fisher Scientific), and incubated for 48 hours. 0.5% DMSO was selected as vehicle control to balance the requisite need of DMSO in HepaRG cultures to maintain differentiation (for example, baseline metabolism, proportions of hepatocytes vs. cholangiocytes), while enabling further hepatic receptor pathway activation (for example, PXR and CAR) in response to chemical exposure. 48 hours after plating, the culture medium was replaced with HepaRG Serum-Free Incudtion Media. Cells were exposed to each test chemical in duplicate and maintained in CO2 incubators for another 48 hours. Chemical plates were thawed to room temperature and 200x concentrations of treatment groups were prepared. 8-point conentration-reponse curves were made with the highest exposure at 100 uM, followed by half-log dilutions, all in 0.5% DMSO. Each test plate contained variouse controls, induction positive controls (1mM phenobarbital), cytotoxicity positive controls ([…] aflatoxin B1), vehicle controls (0.5% DMSO), and total lysis controls (0.5% DMSO). Cell morphology images were taken using an Essen IncuCyte FLR automated microscope, with six 96-well plates imaged in about 24 minutes. Images were captured and exported and JPEG files. Spent culture media was transfered to black-well plates for the LDH assay, and remaining media was sorted at -80 C for later use. Cells were treated with RLT buffer and frozen until shipped for gene expression analysis. Total RNA was isolated from the cell suspension in 75 uL of Buffer RLT (Qiagen, Germantown, MD 20874) by Quintiles/Expression Analysis (Durham, NC) using a custom isolation procedure. Total RNA from each plate well was transferred to a preamplification plate. Fluidigm's 96.96 Dynamic ArrayTM (Fluidigm, Amsterdam, the Netherlands) technology was used for gene expression analyses by quantitative reverse transcription polymerase chain reaction (qRT-PCR, performed by Quintiles/Expression Analysis, Durham, NC)89. Standard TaqManTM Assays (Applied Biosystems/ThermoFisher Scientific, Foster City, CA) were used to assess the expression of 93 genes selected based on their selectivity and sensitivity to important hepatic receptors known to be modulated by environmental chemicals; importance in human hepatocyte functionality; and hepatotoxicity. […]
For the compound `CNC(=O)Oc1cccc2c1OC(C)(C)O2`, the call was inactive.

As for `O=c1ccc(=O)[nH][nH]1`, the outcome was inactive.

As to `CCCCSP(=O)(SCCCC)SCCCC`, the outcome was inactive.

In the case of `CSc1nc(NC(C)C)nc(NC(C)C)n1`, the compound was called inactive.

Regarding `CCOP(=S)(OCC)Oc1ccc2c(C)c(Cl)c(=O)oc2c1`, the AC50 was 50 µM (active).

Take `CN(C)C(=O)Nc1cccc(C(F)(F)F)c1`: the outcome was inactive.

Consider `CCOP(=S)(OCC)Oc1ccc([N+](=O)[O-])cc1`, for which the outcome was inactive.

In the case of `Cc1nn(-c2cc(NS(C)(=O)=O)c(Cl)cc2Cl)c(=O)n1C(F)F`, the call was inactive.

As for `N#CSCSC#N`, the compound was called inactive.

As to `CCc1cnc(C2=NC(C)(C(C)C)C(=O)N2)c(C(=O)O)c1` (stereo not given), the compound was classed as inactive.

In the case of `CCCCOC(=O)[C@@H](C)Oc1ccc(Oc2ccc(C#N)cc2F)cc1`, the outcome was inactive.

In the case of `CC(COc1ccc(Oc2ccccc2)cc1)Oc1ccccn1` (stereo not given), the call was inactive.

`CCOP(=O)(OCC)Oc1cc(C)nc(C(C)C)n1`: the result was inactive.

As for `CON=C(C(=O)OC)c1ccccc1CON=C(C)c1cccc(C(F)(F)F)c1`, the compound was classed as inactive.

Consider `CCCSP(=O)(OCC)SCCC`, for which the result was inactive.

`CCOP(=S)(OCC)OC(Cl)C(Cl)(Cl)Cl` (stereo not given): the compound was called inactive.

On to `CCCSP(=O)(OCC)Oc1ccc(Br)cc1Cl` (stereo not given), for which the result was inactive.

For `CCc1cccc(CC)c1N(COC)C(=O)CCl`, the result was inactive.

For `CN1COCN(Cc2cnc(Cl)s2)C1=N[N+](=O)[O-]`, the compound was called inactive.

Turning to `Cc1cc(C2CC2)nc(Nc2ccccc2)n1`, the compound was classed as inactive.

As to `S=C1NCCN1`, the compound was classed as inactive.

As to `CNC(=O)ON=C(C)SC`, the compound was classed as inactive.

With `CC(C1CC1)C(O)(Cn1cncn1)c1ccc(Cl)cc1` (stereo not given), the compound was classed as inactive.

Regarding `CCC(=O)Nc1ccc(Cl)c(Cl)c1`, the AC50 was 50 µM (active).

For the compound `COc1cc(OC)nc(Sc2cccc(Cl)c2C(=O)O)n1`, the result was inactive.

As for `CC(C)N(C(=O)SCC(Cl)=C(Cl)Cl)C(C)C`, the compound was classed as inactive.

For `CNc1cnn(-c2cccc(C(F)(F)F)c2)c(=O)c1Cl`, the AC50 was 19.6 µM (active).

In the case of `CN(C)[C@@H]1C(=O)C(C(N)=O)=C(O)[C@@]2(O)C(=O)C3=C(O)c4c(O)cccc4[C@@](C)(O)[C@H]3[C@H](O)[C@@H]12`, the compound was classed as inactive.

Turning to `C#CC(C)(C)NC(=O)c1cc(Cl)cc(Cl)c1`, the result was inactive.

As to `O=C(O)c1cc(Oc2ccc(C(F)(F)F)cc2Cl)ccc1[N+](=O)[O-]`, the result was inactive.

For the compound `CCOC(=O)CC(SP(=O)(OC)OC)C(=O)OCC` (stereo not given), the result was inactive.

In the case of `COP(=O)(OC)C(O)C(Cl)(Cl)Cl` (stereo not given), the compound was classed as inactive.

In the case of `CCNc1nc(Cl)nc(NC(C)(C)C#N)n1`, the compound was classed as inactive.

`COc1cccc(C(=O)NN(C(=O)c2cc(C)cc(C)c2)C(C)(C)C)c1C`: the outcome was inactive.

With `Cc1ccn2nc(S(=O)(=O)Nc3c(F)cccc3F)nc2n1`, the result was inactive.

`FC(F)C(F)(F)OCC(Cn1cncn1)c1ccc(Cl)cc1Cl` (stereo not given): the AC50 is 37.3 µM (active).

With `C#CCC1=C(C)C(OC(=O)C2C(C=C(C)C)C2(C)C)CC1=O` (stereo not given), the outcome was inactive.

Turning to `Nc1nc(N)nc(NC2CC2)n1`, the compound was called inactive.

Turning to `COP(=O)(OC)SCn1c(=O)oc2cc(Cl)cnc21`, the compound was classed as inactive.

For the compound `CCOP(=S)(OCC)SCCSCC`, the outcome was inactive.
